# M1 antag: human M1 muscarinic receptor antagonists, primary screen, CHO-K1 cells, Fluo-8 calcium fluorescence, 1536-well | AID 588852, 2011 | 360,000 compounds, 1.3% hits | inhibition, % at 3 µM | Muscarinic acetylcholine receptor M1 (Homo sapiens), P11229 | CHO-K1 hM1, ACh EC80 antagonist;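 active = percent inhibition above its own plate's cutoff, namely the mean of that plate's compound wells plus 3 SD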;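 also: peak over basal fluorescence ratio during 140 s after agonist addition; 0% = ACh EC80 plus DMSO and 100% = DMSO alone without agonist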
# Target sequence (P11229 whole entry, looked up): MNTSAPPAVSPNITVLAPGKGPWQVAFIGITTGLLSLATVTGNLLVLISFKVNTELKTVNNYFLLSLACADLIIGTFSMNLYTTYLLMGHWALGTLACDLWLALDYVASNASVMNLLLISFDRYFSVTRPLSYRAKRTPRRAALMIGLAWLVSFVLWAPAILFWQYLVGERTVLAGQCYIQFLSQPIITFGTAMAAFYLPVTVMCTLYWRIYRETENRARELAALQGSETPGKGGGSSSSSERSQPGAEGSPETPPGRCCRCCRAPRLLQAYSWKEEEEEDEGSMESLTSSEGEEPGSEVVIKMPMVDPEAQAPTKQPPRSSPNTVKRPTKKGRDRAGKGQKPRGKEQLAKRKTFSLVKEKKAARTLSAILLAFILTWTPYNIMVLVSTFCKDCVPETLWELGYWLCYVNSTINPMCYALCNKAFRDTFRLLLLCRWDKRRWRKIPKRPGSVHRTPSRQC
# M1 ag: human M1 muscarinic receptor agonists, primary screen, Fluo-8 calcium fluorescence, CHO-K1 cells, HTS; 360,000 compounds, 0.33% hits; Muscarinic acetylcholine receptor M1 (Homo sapiens), P11229; CHO-K1 hM1, agonist mode; 0% DMSO, 100% acetylcholine EC100; activation, % at 3 µM;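 active = activation above the run's mean compound activation plus 3 SD, cut at about 16% in these data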;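 also: peak over basal fluorescence ratio within a 140 s kinetic read after compound addition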
# CHO-K1 Ca ag: counter-screen for M1 agonists: effect in parental CHO-K1 cells; activation, % at 3 µM; Fluo-8 calcium fluorescence; scaled to maximal ATP response, vehicle zero; 360,000 compounds, 0.48% hits; in the data active = activation above about 15%;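 also: untransfected CHO-K1 host cells lacking M1 receptor as counterscreen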
# CHRM1 PAM: human M1 muscarinic receptor positive allosteric modulators, primary screen, CHO-K1 cells, Fluo-8 calcium fluorescence, 1536-well; Muscarinic acetylcholine receptor M1 (Homo sapiens), P11229; CHO-K1 hM1, ACh EC20; 0% = ACh EC20, 100% = maximal ACh; 360,000 compounds, 0.088% hits; activation, % at 3 µM; in the data active = activation above about 19%, passing the limit was not always enough
# M1 PAM parental: nonselective calcium activators in parental CHO-K1 cells, primary screen, counter-screen for M1 PAM project, cell-based, Fluo-8 calcium fluorescence, full deck, 1536-well | ATP EC20; 0% at ATP EC20, 100% at ATP max | activation, % at 3 µM | 360,000 compounds, 0.02% hits;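 active = activation above the run cutoff, the mean activation of all test compounds plus 3 SD, cut at about 40% in these data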;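 also: peak over basal fluorescence ratio in a 140 s read after ATP addition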
# CHO-K1 Ca antag: nonselective inhibitor or artifact in parental CHO-K1 cells | ATP-induced calcium, Fluo-8 fluorescence | inhibition, % at 3 µM | 360,000 compounds, 0.6% hits | AID 602250;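 active = inhibition above a per-plate cutoff, the plate's mean sample inhibition plus 3 SD, cut at about 24% in these data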;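 also: 0% = DMSO plus EC80 ATP and 100% = DMSO alone without ATP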
# * marks the source's active call; other numbers are inactive results; / = not tested or not shown. An excerpt weighted towards active compounds, which were near 2.3% of everything screened.
SMILES,M1 antag,M1 ag,CHO-K1 Ca ag,CHRM1 PAM,M1 PAM parental,CHO-K1 Ca antag
COc1c(F)c(F)c(C(=O)Nc2ccc(N3CCN(Cc4ccccc4)CC3)cc2)c(F)c1F,47*,-9,8,-33,-14,-8
O=C(NCC(=O)N(CC1CCCO1)C(C(=O)NC1CCCCC1)c1ccccc1)c1cccs1 (stereo not given),-20,-1,1,7,12,-11
COc1cc(NC(=O)c2cccs2)c(C(=O)OCC(=O)c2cc(C)n(-c3ccc(F)cc3)c2C)cc1OC,7,-4,17*,5,12,8
CCOc1ccc(NS(=O)(=O)c2ccc(C(=O)NCC(c3cccs3)N3CCOCC3)cc2)cc1 (stereo not given),18,29*,25*,-3,0,-1
COC(=O)c1cc(CSc2nc3ccccc3c(=O)n2C)oc1C,67*,-5,14,-31,-5,15
CC(OC(=O)c1ccc(CN2CCCC2=O)cc1)C(=O)Nc1ccc(Cl)cc1 (stereo not given),-12,-3,0,14,25,-18
CC(c1ccccc1)n1c(N2CCNCC2)nc2c1c(=O)[nH]c(=O)n2C (stereo not given),69*,1,0,3,-17,12
COc1cc(CCN2C(=O)c3cccc4cccc(c34)C2=O)c(S(=O)(=O)NCCCO)cc1OC,19,2,3,-10,16,2
O=C(C1CC1)N1CCc2[nH]c3ccccc3c2C1,-3,0,0,5,8,-7
O=C(N/N=C/C1CC=CCC1)c1cc(-c2cccnc2)nc2ccccc12 (stereo not given),-1,-9,1,-3,-6,0
CCOc1ccc(S(=O)(=O)NCCSCc2ccco2)cc1,-7,-6,2,4,3,-5
Cc1ccc(NC(=O)C(OC(=O)c2ccc(F)cc2)c2ccccc2)cc1Cl (stereo not given),40*,6,2,-8,9,1
COc1ccc(CCNC(=O)CCC(=O)N2CCOc3ccc(Cl)cc32)cc1OC,-7,-4,1,2,22,-3
Cc1[nH]c2c(ccc3cccnc32)c1C,-7,-2,0,11,-13,11
COc1cc2c(cc1OC)C(=O)N1[C@H]3c4ccccc4OC[C@@H]3[C@H](c3ccccc3)[C@]1(C)C(=O)N2,0,-4,2,4,14,-11
Nc1nc(Nc2cccc(F)c2)nc(NCCO)c1[N+](=O)[O-],-9,-3,15*,10,19,-12
CCOC(=O)n1c(=O)oc2ccc(Cl)cc21,-5,0,0,-2,-6,29*
COc1ccccc1CNC(=O)CN1C(=O)N(C)C2(CCCCC2)C1=O,-6,-1,1,4,16,-4
O=C(Nc1ccccc1N1CCN(C(=O)c2ccc(Cl)cc2)CC1)c1ccc(Br)cc1,10,-2,0,-5,-8,27*
O=C1NC(Cc2ccccc2)c2nc3cc(F)c(F)cc3c(=O)n2-c2cc3ccccc3cc21 (stereo not given),11,-5,1,0,-6,7
CSCCC(NC(=O)c1ccc([N+](=O)[O-])cc1Cl)C(=O)OC1CCCCC1=O (stereo not given),1,-3,1,2,-7,-2
COc1cc(C(=O)COC(=O)c2ccc3c(c2)OCCO3)cc(OC)c1OC,-9,3,5,8,13,-3
CC1=C(C(=O)N(C)C)CC(CC(=O)NCCCCc2ccccc2)C(=O)N1Cc1ccccc1 (stereo not given),-15,35*,0,-1,13,-4
O=C(NCCN1CCN(c2ccccc2)CC1)Nc1ccc(Cl)cc1,-3,-1,16*,2,3,-17
C[N+]1(C)CC[C@H](OC(=O)[C@@](O)(c2ccccc2)C2CCCC2)C1,100*,-7,0,-26,-8,17

# Screening results: PubChem BioAssay, The Scripps Research Institute Molecular Screening Center
